This note sets out measurements from PubChem BioAssay.

Calls of active or inactive are those of the source. The rule behind the calls is not given here.

This assay can be described thus: Brca1-Bard1 BiLC signal decrease – luminescence, single concentration, counter-screen for Mdm2/MdmX interaction inhibitor project, confirmation (AID 504668). The conditions noted are these: Brca1/Bard1 bimolecular luciferase complementation counterscreen, at 8 µM, stronger effect = higher value. In general terms: Counterscreens check selectivity or assay interference.
As usually defined, the inhibition is the drop in the measured response relative to a control, in per cent. As to `CC(C)c1cccc(O)c(=O)c1`, the inhibition is 27.6% (active).

For `Cc1ccc(-n2c(C)cc(/C=c3/sc4nc5ccccc5n4c3=O)c2C)cc1`, the inhibition was 27.7% (active).

In the case of `Cc1nc2ccccn2c1C(=O)/C=C/c1cccc([N+](=O)[O-])c1`, the inhibition was 27.6% (active).

Regarding `CN1C2CCC1/C(=C\c1ccccc1F)C(=O)/C2=C/c1ccccc1F`, the inhibition is 35.1% (active).

For `Cc1ccc(N=Nc2ccc(O)c3ncccc23)cc1C`, the inhibition was 25.6% (active).

On to `CCN(CC)C(=O)C1CCCc2c1[nH]c1ccc(Cl)cc21` (stereo not given), for which the inhibition was 34.6% (active).

With `CCCCC(=O)NC(c1cccs1)c1cc(Cl)c2cccnc2c1O` (stereo not given), the inhibition is 28.5% (active).

In the case of `COc1ccc(N=Nc2ccc(O)c3ncccc23)cc1`, the inhibition was 31.7% (active).

Turning to `Cc1c(Cl)c([N+](=O)[O-])nn1Cc1ccc(C(=O)N/N=C\c2cc(Cl)ccc2O)o1`, the inhibition is 32.4% (active).

Consider `O=C(c1ccc(S(=O)(=O)c2ccc(F)cc2)c([N+](=O)[O-])c1)N1CCCCCC1`, for which the inhibition was 30.1% (active).

On to `CN(C)CCCNC(=S)NCC(c1ccc(Cl)cc1Cl)c1c[nH]c2ccccc12` (stereo not given), for which the inhibition was 29.2% (active).

`CCN(CC)C(=O)N1c2ccccc2C=Cc2ccccc21`: the inhibition is 33.7% (active).

With `Cc1sc2ncn(CC(=O)NCCCC(=O)Nc3ccc(C(C)C)cc3)c(=O)c2c1C`, the inhibition is 29.2% (active).

Regarding `O=C(N/N=C(\c1ccccc1)c1cccnc1)c1cccc(F)c1`, the inhibition was 33.2% (active).

Take `CCCCCCCCn1c2c(c(=N)c3ccccc31)CCC2`: the inhibition is 27.2% (active).

Turning to `CCC(=O)NC(c1ccc(C)cc1)c1cc(Cl)c2cccnc2c1O` (stereo not given), the inhibition was 23.8% (active).

In the case of `CCOc1ccc(CNC(=O)c2cc3oc4ccccc4c3n2C)cc1`, the inhibition is 25.6% (active).

Take `CC1CCN(Cc2c(C(=O)N/N=C/c3ccccc3O)nnn2-c2nonc2N)CC1`: the inhibition was 32.5% (active).

For `CC(C)Cn1c(=O)c(C(=O)Nc2ccccc2S(N)(=O)=O)c(O)c2ccccc21`, the inhibition was 26.4% (active).

As to `Cc1cc(NC(=O)c2ccc(F)cc2F)n(-c2nc3ccccc3[nH]2)n1`, the inhibition was 29.6% (active).

On to `O=C(Nc1ccc(N2CCCCC2)cc1)c1ccccn1`, for which the inhibition is 27.9% (active).

On to `COC(=O)c1cccc(C23CC4(C2)[C@H](CN(Cc2ccc(C(F)(F)F)cc2)[C@@H]4c2ccccc2)C3c2ccc(C(F)(F)F)cc2)c1` (stereo not given in full), for which the inhibition is 23.6% (active).

Regarding `O=[N+]([O-])c1ccccc1C1Nc2cccc3cccc(c23)N1`, the inhibition is 26.9% (active).

With `Clc1ccc(C2=Nn3c(nnc3-c3n[nH]c4c3CCC4)SC2)cc1Cl`, the inhibition is 34% (active).

On to `Cc1ccc(S(=O)(=O)N2CCOCC2)cc1C(=O)Nc1nc(-c2ccccn2)cs1`, for which the inhibition is 30.4% (active).
